# TrxR1 substrate: substrates of rat thioredoxin reductase 1; purified TrxR1 substrate turnover, NADPH consumption readout; AID 588456; Potency, µM (top dose mostly 114 µM), without a hit: at the highest dose activity change, negative = substrate turnover; 0.01% of 390,000 active; O89049; also: potency is read from the fitted curve at half-maximal effect; % is scaled to controls: 0 for no effect and ±100 for the full control effect; nearly all actives have a fitted effect of over 50% in size
# Target sequence (O89049 whole entry, looked up): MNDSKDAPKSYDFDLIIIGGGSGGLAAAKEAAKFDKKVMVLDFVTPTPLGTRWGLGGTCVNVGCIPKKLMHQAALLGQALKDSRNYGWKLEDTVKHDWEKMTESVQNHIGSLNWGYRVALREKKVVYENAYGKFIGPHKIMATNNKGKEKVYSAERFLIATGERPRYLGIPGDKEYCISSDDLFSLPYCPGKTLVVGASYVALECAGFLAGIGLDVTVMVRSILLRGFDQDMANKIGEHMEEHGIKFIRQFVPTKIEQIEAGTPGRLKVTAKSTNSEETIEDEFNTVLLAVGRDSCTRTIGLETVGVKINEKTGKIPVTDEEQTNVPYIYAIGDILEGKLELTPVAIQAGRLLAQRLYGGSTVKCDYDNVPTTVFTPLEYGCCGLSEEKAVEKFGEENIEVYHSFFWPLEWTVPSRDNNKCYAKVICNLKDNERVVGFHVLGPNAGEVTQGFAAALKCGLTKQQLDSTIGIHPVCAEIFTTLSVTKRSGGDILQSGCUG
#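 Rat TrxR1, dispensed at 90 nM, was prereduced with 400 uM NADPH (final) for 5 min at ~22 deg C, then incubated with compound 15 min before 400 uM selenite. A first-read NADPH fluorescence drop versus no-compound background flagged substrates.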
# mIDH1 inhibitor: human IDH1 R132H inhibition. O75874. IDH1-R132H enzyme, NADPH consumption, diaphorase/resazurin fluorescence. Potency, µM (top dose mostly 76.6 µM), inactives show at the highest dose activity change, negative = inhibition, actives largely listed as inhibitors. 0.093% of 390,000 active. AID 602179; also: potency is read from the fitted curve at half-maximal effect; % is scaled to controls: 0 for no effect and ±100 for the full control effect; nearly all actives have a fitted effect of over 65% in size
#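 IDH1-R132H (0.5 ug/mL dispensed) in pH 7.5 Tris buffer was preincubated 30 min with compound, then given a substrate mix of 0.016 mM NADPH and 2 mM alpha-KG for 80 min at room temperature; remaining NADPH was read by diaphorase/resazurin fluorescence.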
# IL2 activator: activates IL-2 in a cell-based reporter assay; IL-2 activation reporter assay, cell-based qHTS; stimulated with anti-CD3/CD4/CD28 beads; in transgenic mouse T cells; activation, % (series mostly up to about 46 µM); 0.065% of 360,000 active; AID 652025; in the data active = activation above about 50%; inconclusive = mostly about 30% to 49%; also: 0% is about no effect
#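 Unstimulated transgenic mouse T cells; 60-min compound exposure; bead-based TCR/CD4/CD28 stimulation; 18 h culture, 37 degrees C; dual fluorescence (EGFP, DsRed) plate cytometry.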
# TrxR1 inh: inhibitors of rat thioredoxin reductase 1. O89049. recombinant rTrxR1, NADPH fluorescence consumption, selenite substrate. Potency, µM (titrated, usually from 114 µM), for inactives: at the top dose activity change, negative = inhibition, actives largely listed as inhibitors. 1% of 390,000 active; also: potency is read from the fitted curve at half-maximal effect; % is scaled to controls: 0 for no effect and ±100 for the full control effect; nearly all actives have a fitted effect of over 65% in size
#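 Rat TrxR1 (90 nM in the dispensed reagent) was pre-reduced with 400 uM NADPH for 5 min at room temperature, then incubated with compound for 15 min. After 400 uM selenite was added, NADPH fluorescence (Ex 340/Em 450 nm) was followed for 8 min.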
# Giardia killer: Giardia lamblia killing. 0.15% of 340,000 active. activity change, % at 7.66 µM, hits read low. Giardia lamblia trophozoite viability. AID 540267; in the data active = activity change below about -80%; inconclusive = between about -30% and that limit;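 also: parasites exposed to compound for two days anaerobically before the ATP read; % is scaled to controls: 0 for no effect and ±100 for the full control effect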
#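 Trophozoite viability was measured as ATP-dependent luminescence, read 15-30 min after reagent addition. Before that, parasites at 100 cells/well were exposed to compounds for 48 h, anaerobically, at 37 deg C.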
# BRCA1 expr act: increases BRCA1 expression. 1.1% of 380,000 active. Potency, µM (highest dose often 46.1 µM), without a hit: top-dose activation, usual class: activators. MCF7-BRCA1-FFLuc reporter, luminescence, 48 h; response scale: scaled: vehicle 0%, 10 µM genistein 100%. AID 624202; also: potency is read from the fitted curve at half-maximal effect; nearly all actives have a fitted effect of over 80% in size
#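 Activators of BRCA1 expression were detected as increased firefly luciferase luminescence in engineered MCF7 cells after 48 h compound incubation. Signals were scaled to genistein 10 microM as full activation.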
# The depositor's hits bear a star; ? = inconclusive; / = no result shown; [ ] = dose if it differs, or a comment. In the library only some 2.2% were active in any assay of this set; here they are far more common. Unless noted, calls follow the shape of the dose curve; as a rule, active = well fitted curve in the direction sought with a large enough effect; inconclusive = small, poorly fitted or top-dose-only effect, or another doubt; inactive = no such curve, though single readings can be large; an effect the other way counts as inactive or inconclusive.
SMILES,TrxR1 substrate,mIDH1 inhibitor,IL2 activator,TrxR1 inh,Giardia killer,BRCA1 expr act
CC(C)(C)C(=O)Nc1ccc2c(c1)C(=O)C(=O)c1ccccc1-2,3.16µM*,/,/,6.31µM*,13.0,-31.1%
CCOc1ccccc1NC(=O)CSC1=Nc2ccccc2C2=NC(CC(=O)NCc3ccc4c(c3)OCO4)C(=O)N12 (stereo not given),0.1%,11.9%,/,2.0%,/,/
CC(=O)OCCCNc1cc(Sc2ccc(C)cc2)c2nonc2c1[N+](=O)[O-],-6.3%,6.6%,-3.3,11.2µM*,-5.3,-61.4%
CCOc1ccc(C(C)=O)cc1N1C(=O)C2C3C=CC(O3)C2C1=O (stereo not given),6.9%,-1.1%,-3.8,3.16µM*,-7.0,-7.5%
Cc1ccc2c(=O)cc(C(=O)Nc3c(C)n(C)n(-c4ccccc4)c3=O)oc2c1,-2.9%,-1.1%,/,-6.0%,/,/
O=c1c(C(c2ccccc2)c2c(O)nc3n(c2=O)CCS3)c(O)nc2n1CCS2,-3.3%,-1.0%,0.7,7.08µM*,-3.3,10.8%
Cc1ccc(S(=O)(=O)N2CCN(c3nc(-c4cncn4C)nc4ccccc34)CC2)cc1,11.1%,/,/,7.1%,-11.8,-31.5%
N#C/C(=C\c1cccc(O)c1)C(=O)N1CCCCC1,1.3%,14.1%,-0.6,?,-12.0,8.7%
Cn1c(SCc2ccccc2)nnc1-c1c[nH]c2ccccc12,3.1%[57.1 µM],1.9%,-1.1,1.3%[57.1 µM],4.2,11.2µM*
O=C(Nc1cccc(C(F)(F)F)c1)c1ccc2snnc2c1,-1.2%,-3.6%,/,6.0%,/,19.6%
COc1cc(NC(=O)Cn2c(C)cc(C)c(C#N)c2=O)cc(OC)c1,3.9%[57.1 µM],-0.4%,/,13.9%[57.1 µM],/,/
COc1cccc(C(=O)Nc2cnn(C(C)C)c2)c1,-2.2%[57.1 µM],8.5%,-0.7,19.5%[57.1 µM],-9.3,3.55µM*
CS(=O)(=O)Nc1cccc(-c2cn3c(n2)SCC3)c1,-11.7%,-10.3%,-0.7,31.6µM*,0.1,-25.2%
COc1cc2cc(CNc3ccccc3)c(=O)n(CC(=O)Nc3cc(C)cc(C)c3)c2cc1OC,1.2%,13.0%,/,-11.9%,/,4.6%
Oc1c(C(c2ccccc2Cl)N2CCCC2)sc2nc(-c3ccco3)nn12 (stereo not given),5.3%[57.1 µM],-17.4%,/,17.3%[57.1 µM],/,/
CCCOc1ccc(CNC(=O)Cc2cccs2)cc1,6.6%,-2.6%,-1.2,33.0%,10.9,7.94µM*
CN(CC(=O)Nc1ccc(Cl)cc1F)S(=O)(=O)c1ccc2c(c1)n(C)c(=O)c(=O)n2C,-2.2%,-15.2%,/,-4.1%,/,/
O=C(CSc1nnc(-c2cccc(Br)c2)o1)NCC1CCCO1 (stereo not given),/,-8.1%,-2.4,/,/,-6.7%
O=C1/C(=C/c2cccnc2)CCc2c1[nH]c1ccccc21,2.8%[57.1 µM],7.5%,-3.4,5.1%[57.1 µM],2.4,?
Cc1ccccc1Nc1nc(CSc2nnc(-c3ccoc3C)n2C)cs1,-6.9%,2.5%,-1.5,50.1µM*,-7.6,10.4%[1.84 µM]
Cc1ccccc1/C(N)=N/OC(=O)c1ccc(F)cc1,2.5%,0.4%,2.1,4.6%,0.6,30.0%
Cc1ccc(C(=O)O/N=C(\N)c2cccnc2)cc1[N+](=O)[O-],4.3%,2.7%,0.4,14.9%,-11.5,11.2µM*
CCN(CC)c1ccc(C=N/C(C#N)=C(\N)C#N)cc1,-9.6%,-0.2%,-0.1,-17.3%,10.6,2.51µM*
Cc1ccc(NC(=O)CSc2nc3ccc(NC(=O)COc4ccc(C)cc4)cc3s2)cc1,-0.9%,-6.6%,/,19.5%,/,4.8%
CCCCCC(=O)N/N=C/c1ccc([N+](=O)[O-])o1,0.6%,-1.5%,23.7,?,-103.0*,-91.1%
C[n+]1cccc(/C=N/Nc2nc(Cl)c(C#N)c(Cl)c2Cl)c1,-11.4%,0.0%,-0.7,50.1µM*,11.0,-23.7%
CC(Cc1ccccc1)NC(=O)c1cc2ccccc2o1 (stereo not given),7.5%,2.7%,-0.3,30.0%,-4.6,7.08µM*
CCN1CCc2nc(NC(=O)c3ccc4c(c3)OCCO4)sc2C1,-9.4%,2.3%,-1.3,-14.7%,2.9,4.47µM*

# Screening data as filed in PubChem BioAssay.
